Source: ChEMBL document CHEMBL3988442, “University of Dundee, Small-Polar-MMV Screening Library” (2021)

Columns and labels:
[1] = biological target: T1, Aspartate--tRNA(Asp/Asn) ligase (Mycobacterium tuberculosis (strain ATCC 25618 / H37Rv)) (UniProt P9WFW3); test: Assay for Asp RNA synthetase-1 from Mycobacterium tuberculosis; format: functional; design: scale not given: direction of the effect not stated beside the values; conditions: 30 µM; also: in the data most compounds retested in dose-response had high values
T1 sequence (whole entry): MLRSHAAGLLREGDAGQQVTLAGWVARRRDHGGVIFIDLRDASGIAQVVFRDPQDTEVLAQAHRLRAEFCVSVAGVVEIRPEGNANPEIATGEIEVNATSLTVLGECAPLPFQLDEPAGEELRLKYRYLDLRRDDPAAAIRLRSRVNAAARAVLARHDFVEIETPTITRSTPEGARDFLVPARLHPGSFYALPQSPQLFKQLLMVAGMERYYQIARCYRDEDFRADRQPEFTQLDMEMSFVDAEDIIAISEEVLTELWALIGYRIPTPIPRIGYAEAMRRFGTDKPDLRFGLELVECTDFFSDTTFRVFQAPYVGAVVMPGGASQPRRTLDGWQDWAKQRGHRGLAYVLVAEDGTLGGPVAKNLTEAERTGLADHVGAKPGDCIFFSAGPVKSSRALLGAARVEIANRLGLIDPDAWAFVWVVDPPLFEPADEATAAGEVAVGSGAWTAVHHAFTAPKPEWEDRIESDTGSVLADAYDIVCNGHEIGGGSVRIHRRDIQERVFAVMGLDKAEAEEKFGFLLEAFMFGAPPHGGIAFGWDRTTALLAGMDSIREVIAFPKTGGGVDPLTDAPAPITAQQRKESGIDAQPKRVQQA

[2] = biological target: Shiga toxin 2 (Escherichia coli O157:H7) (UniProt P09385+P09386); test: E. coli 0.157:H7 Shiga Toxin SOP - stx2 screening assay; format: functional; design: scale not given: direction of the effect not stated beside the values; conditions: 30 µM

Row | SMILES | Percent Effect [1] [%] | Percent Effect [2] [%]
1 | Cc1nn(C)c(N(C)C)c1CNC(C)c1cccc(OC(C)C)c1 (centres undefined) | -3.06 | -5.32
2 | COC(=O)C(C)(C)NC(=O)C1CC(=O)N(C2CCCC2)C1 (centres undefined) | 0.137 | -3.28
3 | CCc1nnc2n1CCN(C(=O)COCCc1ccccc1)C2 | 3.29 | 24.8
4 | Cc1cc(CN(C)C(=O)c2ccc(C(F)(F)F)nc2)no1 | -0.926 | -2.99
5 | CCc1nccn1C1CCCN(C(=O)Cc2cn3ccccc3n2)C1 (centres undefined) | 0.0146 | -20.4
6 | COc1cccc(CN2CCN(c3ccc4nncn4n3)C(C)C2)c1 (centres undefined) | -3.34 | 14.8
7 | COC(=O)c1cccc(C(=O)N2CCN(c3cccc(C)c3C)CC2)n1 | -1.18 | -18.6
8 | O=C(NCC1(N2CCOCC2)CCSC1)Nc1ccc(F)cc1 (centres undefined) | 2 | -8.73
9 | Cc1ccc(CN2CCn3cc(CN(C)Cc4ccco4)nc3C2)o1 | 1.01 | -24.1
10 | O=C(CNCCn1cccn1)NCC1(c2ccccc2)CC1 | 1.09 | 13.4
11 | c1cncc(OCC2CN(Cc3ccco3)Cc3nccn3C2)c1 (centres undefined) | -1.34 | -17.2
12 | CC(C)c1nc(C2CCCN2Cc2ccccc2C#N)no1 (centres undefined) | -6.4 | -29.9
13 | O=C([C@H]1CCCO1)N1CCCC2(CCN(Cc3ccncc3)C2=O)C1 (some centres undefined) | 3.8 | -9.24
14 | CCCNC(=O)N1CCC(Oc2cc(C)ccc2F)(C(=O)O)CC1 | -3.4 | 8.44
15 | CCc1nnc(CNCC2CCN(CC(O)c3ccccc3)CC2)o1 (centres undefined) | -2.95 | -40.8
16 | COc1ccc(CNCC2CCN(CC(C)O)CC2)c2ccccc12 (centres undefined) | -5.41 | -33.8
17 | CS(=O)(=O)CCSc1cccc(C#N)c1 | 0.641 | 4.17
18 | CCN1Cc2c(C(=O)NCC3CC3)ncn2-c2ccccc2S1(=O)=O | -3.35 | 8.11
19 | O=S1(=O)COCCN1Cc1cccc(Cl)c1 | -0.479 | 10.7
20 | Cn1cc(CN2CCOCC3(C2)CN(c2ccccc2)C(=O)CO3)cn1 (centres undefined) | 5.42 | 4.18
21 | Cc1noc(C)c1CNCC1CCCN1c1cccnn1 (centres undefined) | 1.53 | 5.13
22 | CN(C)CCOCC1CN(CC2CCOCC2)Cc2nnn(C)c21 (centres undefined) | -1.11 | -12.4
23 | COc1ccc(OC)c(NC(=O)N2CCCC2c2ccco2)c1 (centres undefined) | -4.36 | 0.199
24 | CCCN(CC1COc2ccccc2O1)C(=O)CCn1cncn1 (centres undefined) | -2.54 | 34.4

Row | SMILES | Percent Effect [1] [%] | Percent Effect [2] [%]
25 | Cc1cc(C2CCCN2Cc2cc(=O)n(C)c(=O)n2C)on1 (centres undefined) | 0.485 | 14.1
26 | CN(Cc1ccon1)C(=O)C1CC(=O)N(Cc2ccncc2)C1 (centres undefined) | 5.91 | 6.22
27 | Cc1nc(CN2CCO[C@@H]3CN(C(=O)NC(C)C)CC[C@@H]3C2)cs1 | 3.49 | -4.73
28 | COc1ccc(Cl)cc1C(=O)N1CCOC2(CNCCOC2)C1 (centres undefined) | -0.926 | 11.2
29 | CCn1nc(C)c(CCNC(=O)C2CCCN(CC(N)=O)C2)c1C (centres undefined) | -2.59 | 7.92
30 | CCc1ncc2c(n1)CN(C(=O)COC)C2 | 2.9 | -5.79
31 | CN(C)C(=O)C1(CCCc2ccncc2)CCCN1 (centres undefined) | -0.998 | 11.3
32 | COCCN1CCc2cc(C(=O)NCC3CC3)c(NC(C)C)nc2CC1 | 7.66 | 6.55
33 | Cc1nc(C(=O)N2CCCC(n3cncn3)C2)cs1 (centres undefined) | -3.48 | 1.3
34 | NCC(=O)N1CCCC(c2cncc(Nc3ncccn3)n2)C1 (centres undefined) | 1.44 | 1.91
35 | Cc1nn(C)c(C)c1C1COCCN1C(=O)Cc1cccc(F)c1 (centres undefined) | 1.67 | -31
36 | CN(CCN1CCCCCC1)C(=O)c1cc(CN2CCC(O)CC2)on1 | 5.29 | -37.1
37 | CN(C)C(CNC(=O)c1cccc(-n2cnnn2)c1)c1ccccc1Cl (centres undefined) | 3.08 | -14.9
38 | COc1ncccc1C(=O)N1CCn2c(COCC3CC3)cnc2C1C (centres undefined) | -2.76 | 6.35
39 | CCN(C(=O)CN(C)C(c1cccc(F)c1)c1ccccn1)C1CC1 (centres undefined) | -2.49 | 8.33
40 | COc1cccc2c1OCC(CNC(=O)CNC(N)=O)C2 (centres undefined) | 4.22 | 11.9
41 | CC(C)C(Sc1nnnn1-c1ccccc1)C(=O)NCc1cccnc1 (centres undefined) | 1.64 | 8.76
42 | Cn1ccc2ccnc(CC3CN(C(=O)C4CCC(F)(F)CC4)C3)c21 | 0.551 | -23.1
43 | CCN1CCCC1CN(CCN(C)C)S(=O)(=O)c1ccc(C#N)cc1 (centres undefined) | -3.16 | -8.05
44 | O=C(c1cnccn1)N1CCOCC2(CCN(C3CCOCC3)C2)C1 (centres undefined) | 3.28 | -36.9
45 | CN(C)C(CNS(=O)(=O)c1ccc(F)cc1F)c1cccn1C (centres undefined) | 0.719 | -2.1
46 | CCn1cnnc1C1CCN(C(=O)COCCc2ccccc2)CC1 | -3.95 | -20.2
47 | CN(C)c1ncnc2c1CCN(CC1CCOC1)CC2 (centres undefined) | -1.82 | -26.9
